30 compounds from the supplement of paper PMC13380429 can be followed below.

Test [1] deals with Vero E6 infected with SARS-CoV-2. As to the kind of experiment: morphology score (similarity to uninfected cells); higher = more like uninfected cells. Particulars: 24 h.
Test [2] has the same test system. Put plainly: SARS-CoV-2 infection rate relative to infected DMSO; higher = more infection, active = 60 or less. The conditions noted are these: 24 h.

As for `CN1C(=O)CN=C(c2ccccc2)c2cc(Cl)ccc21` [diazepam] (10 µM), the morphology score in test [1] was determined as 0.0883. For the same compound, the SARS-CoV-2 infection rate in test [2] was 108% (inactive).
`C=C[C@@](C)(/C=C/c1ccc(O)cc1)CCC=C(C)C` [bakuchiol] (10 µM) registered a morphology score in test [1] of -0.328. The SARS-CoV-2 infection rate in test [2] was 114% (inactive).
On to `CSc1nc(-c2ccc(F)cc2)c(-c2ccnc(N[C@@H](C)c3ccccc3)c2)[nH]1` (10 µM), for which the morphology score in test [1] is -0.159. Further, in test [2], the SARS-CoV-2 infection rate was 107% (inactive).
For the compound `CCCCCCCCCCCCCC(=O)[O-].CCCCCCCCCCCCCC(=O)[O-].N[C@@H]1CCCC[C@H]1N.[Pt+2]` [miriplatin] (10 µM), the morphology score in test [1] was determined as 0.0834. The SARS-CoV-2 infection rate in test [2] is 114% (inactive).
Consider `C[C@@]12CCc3occc3[C@H]1CC[C@@]13C[C@@H](CC[C@H]12)[C@@](O)(CO)C3` [cafestol] (10 µM), for which the morphology score in test [1] was -0.0842. Also, in test [2], the SARS-CoV-2 infection rate was 112% (inactive).
The matching figures for `CN(C)CCOC(c1ccccc1)c1ccccc1.Cn1c(=O)c2[nH]c(Cl)nc2n(C)c1=O` [dimenhydrinate] (10 µM): -0.0688 and 110% (inactive).
On to `CC[C@H]1CN2CC[C@H]1C[C@@H]2[C@@H](O)c1ccnc2ccc(OC)cc12` [hydroquinidine] (10 µM), for which, in test [1], the morphology score amounted to 0.301. Further, the SARS-CoV-2 infection rate in test [2] was 90% (inactive).
The matching figures for `COC(=O)C1=C(C)NC(C)=C(C(=O)OCCCN2CCC(c3ccccc3)(c3ccccc3)CC2)[C@@H]1c1cccc([N+](=O)[O-])c1` [dexniguldipine] (0.833333 µM): 0.134 and 97.5% (inactive).
`O[C@H]1[C@H]2[C@H](O)CCCN2C[C@H]1O` [swainsonine] (10 µM) displayed a morphology score in test [1] of -0.0751. Besides, in test [2], the SARS-CoV-2 infection rate was 97% (inactive).
`O=C[C@H](O)[C@@H](O)[C@H](O)CO` [xylose] (10 µM) returned a morphology score in test [1] of -0.0367. Further, the SARS-CoV-2 infection rate in test [2] is 108% (inactive).
The matching figures for `CCOCC(O)COc1ccc(NC(=O)CC[S+](C)C)cc1` (stereo not given) [suplatast] (10 µM): 0.0407 and 102% (inactive).
In turn, `Cc1cnc(-c2ccccc2C(C)C)nc1NCc1ccc(-n2ccnn2)cc1` (10 µM) showed a morphology score in test [1] of 0.0189. Besides, the SARS-CoV-2 infection rate in test [2] was 101% (inactive).
The matching figures for `COc1cc(C(=O)N2CCOCC2)cc(OC)c1OC` [trimetozine] (10 µM): -0.0638 and 113% (inactive).
Turning to `Nc1nccc2c1ncn2[C@@H]1O[C@H](CO)[C@@H](O)[C@@H]1O` [3-deazaadenosine] (10 µM), in test [1], the morphology score was found to be 0.123. Moreover, the SARS-CoV-2 infection rate in test [2] was 106% (inactive).
`CC[C@H]1[C@@H]2C[C@H]3[C@@H]4N(C)c5ccccc5[C@]45C[C@@H]([C@@H]2[C@H]5O)N3[C@@H]1O` [ajmaline] (10 µM) registered a morphology score in test [1] of -0.0982. The SARS-CoV-2 infection rate in test [2] was 106% (inactive).
The matching figures for `Cc1cc(CN)cc(C)c1NC(=O)c1ccc(-c2cc(Cl)ccc2Cl)o1` (10 µM): 0.717 and 7.5% (active).
As to `c1ccc(CN(CC2=NCCN2)c2ccccc2)cc1` [antazoline] (10 µM), in test [1], the morphology score is -0.22. In test [2], the SARS-CoV-2 infection rate was 112% (inactive).
For `C/C(=C\c1csc(C)n1)[C@@H]1C[C@@H]2O[C@]2(C)CCC[C@H](C)[C@H](O)[C@@H](C)C(=O)C(C)(C)[C@@H](O)CC(=O)O1` [epothilone-B] (0.833333 µM), the morphology score in test [1] was 0.00236. Moreover, the SARS-CoV-2 infection rate in test [2] is 115% (inactive).
`Oc1ccc(O)cc1` [hydroquinone] (10 µM) gave a morphology score in test [1] of 0.00582. In addition, the SARS-CoV-2 infection rate in test [2] was 108% (inactive).
Compound `COc1ccc(OC)c(CN(C(C)=O)c2cc(F)ccc2Oc2ccccc2)c1` (10 µM) came in with a morphology score in test [1] of 0.0987. Further, in test [2], the SARS-CoV-2 infection rate was 95% (inactive).
In the case of `COc1ccccc1OCC(O)COC(N)=O` (stereo not given) [methocarbamol] (10 µM), the morphology score in test [1] is 0.0924. In test [2], the SARS-CoV-2 infection rate was 100% (inactive).
The matching figures for `S=C(NCCc1ccccn1)Nc1ccc(Br)cn1` [trovirdine] (10 µM): 0.00939 and 110% (inactive).
The matching figures for `Oc1nc(O)c2nc(O)[nH]c2n1` [uric-acid] (10 µM): -0.0319 and 106% (inactive).
Compound `CCCc1ccc(C(=O)O)cc1` [4-propylbenzoic-acid] (10 µM) came in with a morphology score in test [1] of 0.187. Also, the SARS-CoV-2 infection rate in test [2] was 95% (inactive).
`CC[C@H](C)[C@@H]([C@@H](CC(=O)N1CCC[C@H]1[C@H](OC)[C@@H](C)C(=O)N[C@@H](Cc1ccccc1)c1nccs1)OC)N(C)C(=O)[C@@H](NC(=O)[C@H](C(C)C)N(C)C)C(C)C` [dolastatin-10] (0.833333 µM) showed a morphology score in test [1] of 0.0156. For the same compound, the SARS-CoV-2 infection rate in test [2] is 106% (inactive).
The compound `CCCC(C)C1(CC)C(=O)NC(=O)NC1=O` (stereo not given) [pentobarbital] (10 µM) came in with a morphology score in test [1] of 0.0334. The SARS-CoV-2 infection rate in test [2] is 100% (inactive).
`Cc1c(C(=O)NCCCO)cnn1-c1nc(-c2cccc(C(F)(F)F)c2)cs1` (10 µM): in test [1], the morphology score was found to be 0.107. Moreover, the SARS-CoV-2 infection rate in test [2] was 97.5% (inactive).
With `O=C(O)c1cc(C(=O)O)c(C(=O)N(Cc2cccc(Oc3ccccc3)c2)[C@H]2CCCc3ccccc32)cc1C(=O)O` (10 µM), in test [1], the morphology score amounted to 0.189. The SARS-CoV-2 infection rate in test [2] was 95.5% (inactive).
Take `CC1=C(/C=C/C(=C/C=C/C(C)=C/C(=O)O)c2ccc(C)cc2)C(C)(C)CCC1` (10 µM): in test [1], the morphology score stood at 0.171. The SARS-CoV-2 infection rate in test [2] is 106% (inactive).
The matching figures for `CCN1CCC[C@H]1CNC(=O)c1c(OC)ccc(Br)c1OC` [remoxipride] (10 µM): 0.159 and 98.5% (inactive).
